Compound activity: PubChem BioAssay, National Center for Advancing Translational Sciences (NCATS)
Compounds with a hit are over-represented: about 7.3% of the library has one in this group of screens.
Vaccinia Venus – inhibitors of vaccinia virus (Venus reporter) | Vaccinia virus Venus reporter expression, fluorescence | Potency, µM (doses to about 36.5 µM), for the others: at the highest dose activity change, negative = inhibition, hits mostly inhibitors | 0.46% of 330,000 active; calls by dose curve; tested in A549 cells; also: potency is read from the fitted curve at half-maximal effect; nearly all actives have a fitted effect of over 30% in size
Vaccinia mCherry – inhibitors of vaccinia virus infection (mCherry reporter signal) | Vaccinia virus mCherry reporter infection, fluorescence | Potency, µM (highest dose often 36.5 µM), inactives show top-dose activity change, negative = inhibition, actives largely listed as inhibitors | 0.63% of 310,000 active | AID 720579; calls by dose curve; tested in A549 cells; also: potency is read from the fitted curve at half-maximal effect; nearly all actives have a fitted effect of over 35% in size
HCMV antiviral – blocks human cytomegalovirus replication; 4.5% of 410,000 active; HFF cells, HCMV-luciferase reporter, 72 h; hits give low values; AID 1259415; activity change, negative = inhibition, % at 57.5 µM; in the data active = activity change below about -60%; inconclusive = no clear call, values can overlap the other calls; inactive = above about -39%
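After 16 h attachment at 37C, HFF cells received test compound and HCMV-luciferase (1 PFU/cell); reporter luminescence read 72 h later, data normalized against buffer-only and known inhibitor Salinomycin.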
FMDV antiviral – blocks foot and mouth disease virus; FMDV antiviral cell-based qHTS; 1.2% of 410,000 active; Potency, µM (top dose mostly 57.9 µM), for the others: at the highest dose activity change, negative = inhibition, usual class: inhibitors; calls by dose curve; tested in HEK293T cells; also: read-out not given here; potency is read from the fitted curve at half-maximal effect; nearly all actives have a fitted effect of over 45% in size
HCV inhibitor – inhibitors of hepatitis C virus infection; AID 651820; Huh7.5.1 HCVcc-Cre infection, luciferase reporter, 44 h; 3.4% of 340,000 active; Potency, µM (doses to about 41.8 µM), inactives show top-dose activity change, negative = inhibition, usual class: inhibitors; active = well fitted inhibition curve with a large enough effect; inconclusive = small, poorly fitted or top-dose-only effect, or another doubt; inactive = no such curve, though single readings can be large or run the other way; also: potency is read from the fitted curve at half-maximal effect
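Infectious HCV cell culture screen: compound-treated cells (1,000/well, pre-plated 4 h) are infected with HCVcc-Cre at roughly 0.5 moi and grown 44 h. Infection is quantified by luciferase signal after 15 min substrate incubation at room temperature.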
Active calls of the source: *; i = inactive; u = inconclusive; x = not tested or not shown. % is scaled to controls: 0 for no effect and ±100 for the full control effect.

SMILES	Vaccinia Venus	Vaccinia mCherry	HCMV antiviral	FMDV antiviral	HCV inhibitor
O=C(NCCS(=O)(=O)N1CCN(c2cccc(Cl)c2)CC1)C(c1ccccc1)c1ccccc1	-14%	-20%	11	-8%	x
O=P(c1ccccc1)(c1ccccc1)c1nc(-c2ccc(Cl)cc2)oc1N1CCOCC1	x	x	-88*	-24%	10µM*
O=C(Cc1ccc(NC(=O)C2CCCN(C(=O)c3ccccc3)C2)cc1)Nc1cccc(C(=O)N2CCCC2)c1 (stereo unspecified)	x	x	32	x	x
CC1CC(C)CN(S(=O)(=O)c2ccc(C(=O)N3CCN(c4ccccc4)CC3)cc2)C1 (stereo unspecified)	0%	-14%	-25	x	10µM*
Cc1cc(C)nc(SCC(=O)N2CCCCC2)n1	-7%	x	-30	-8%	9%
COc1cccc(-c2ccc(NC(=O)C3CCCN(Cc4cnn(C)c4)C3)cc2)c1 (stereo unspecified)	x	x	11	-7%	13µM*
CCC1CCc2c(sc(NC(=O)c3ccoc3C)c2C(N)=O)C1 (stereo unspecified)	u	u	25	4%	5µM*
CCOC(=O)c1c(NC(=O)c2cccnc2)sc(C)c1C	0%	-9%	-32	x	10µM*
CC(C)NC(=S)N/N=C/c1ccc(N2CCOCC2)cc1	x	x	-1	-26%	0%
O=[N+]([O-])c1ccc(N2CCN(CCOc3nonc3-c3ccccc3)CC2)c(Cl)c1	-13%	i	7	x	6.3µM*
O=C(NCC(c1ccc2c(c1)OCO2)N1CCOCC1)c1ccc(F)cc1 (stereo unspecified)	-3%	i	13	11%	x
O=C(c1cc(C(F)(F)F)cc(C(F)(F)F)c1)N1CCC2(CC1)CN(c1ccccc1)C2	x	x	x	-4%	x
OCCNCc1cc(Br)ccc1OCc1ccccc1Cl	-22%	-1%	-61*	u	u
Cc1ccc(Cn2c(=O)c3ccccc3n3c(-c4ccccc4)nnc23)cc1	-5%	-12%	1	u	x
O=C(Nc1cccc(-c2nc3ccccc3s2)c1)C1=COCCO1	-8%	8%	51	15%	-20%
Cc1ncc(CN2CCC(C(=O)Nc3ccc(-n4cccn4)cc3)CC2)s1	-12%	i	8	-13%	-14%
COc1ccc(OC)c(Nc2nc(-c3ccncc3)nc3ccccc23)c1	-17%	-24%	-3	u	4.5µM*
C/C(=N\NC(=O)c1cc(-c2cccc([N+](=O)[O-])c2)n[nH]1)c1ccccc1O	u	10µM*	39	-19%	11%
O=C(Cc1ccc(OCc2ccccc2)cc1)NO	-6%	31%	x	x	x
NN(CCO)C(=S)Nc1ccc(Cl)cc1	u	10µM*	73	-7%	8%
CCOC(=O)C(CC)Sc1ccc2nnc(CCNS(=O)(=O)c3ccccc3)n2n1 (stereo unspecified)	7%	i	-103*	1%	-5%
O=C(Nc1ccc(F)cc1F)c1ccc(-n2cnc3cccnc32)cc1	-1%	0%	-21	21%	x
COc1cccc(-c2nnc(NC(=O)c3ccc(S(=O)(=O)N4CCOCC4)cc3)o2)c1	0%	-9%	x	-21%	13µM*
CC1=CCC2C(=O)N(c3ccc(C(=O)Nc4ccccc4Cl)cc3)C(=O)C2C1 (stereo unspecified)	x	x	-102*	0%	-6%
CCOC(=O)c1c(N)n(-c2ccccc2CC)c2nc3ccccc3nc12	-6%	-29%	30	0%	x
SMILES	Vaccinia Venus	Vaccinia mCherry	HCMV antiviral	FMDV antiviral	HCV inhibitor
Cc1cccc(N2CCN(CC(=O)NCc3ccccc3)CC2)c1C	x	x	42	-18%	-18%
CC(=O)N1CCc2c(sc3c2c(=O)n(-c2ccccc2Cl)c(=O)n3C)C1	3%	1%	25	-16%	x
CC(=O)Nc1cccc(-c2nnc(SCC(=O)c3cc([N+](=O)[O-])ccc3Cl)o2)c1	-13%	-21%	u	u	x
Cc1csc(NC(=O)CS(=O)(=O)Cc2ccccc2)n1	-17%	-12%	-71*	21%	8%
COc1ccc(CNC(=O)Cc2nn(C)c(=O)c3ccccc23)cc1	u	x	u	16µM*	u
Cc1[nH]c2ccccc2c1/C=N/NC(=O)C1CC1(c1ccccc1)c1ccccc1 (stereo unspecified)	11µM*	u	-21	40µM*	u
CCCNc1nc(-c2ccccc2)c(C(=O)OCC)cc1C#N	u	x	u	u	3.2µM*
Cc1sc2ncnc(Nc3ccccc3)c2c1C	u	u	91	-5%	u
O=C(Nc1cccc(S(=O)(=O)N2CCCC2)c1)c1ccc2c(=O)n3c(nc2c1)CCCCC3	u	u	-66*	13µM*	2.8µM*
CC(=O)N(Cc1ccc(F)cc1)C1=C(NCCc2ccccc2)C(=O)c2ccccc2C1=O	3.2µM*	2.8µM*	-100*	25µM*	10µM*
COc1ccc2c(c1)CCc1cnc(-n3ncc(C(=O)NCC(C)(C)CN(C)C)c3C)nc1-2	-27%	u	x	0%	x
Cc1ccc(CNC(=O)c2ccc(N3CCCC3)c(NC(=O)Nc3ccc(F)c(Cl)c3)c2)cc1	-8%	-4%	-5	5%	x
O=C(Nc1ccc(Cl)cc1)N1CCC(c2nc(-c3ccccc3Cl)no2)CC1	u	-24%	-32	0%	7.1µM*
Cc1nc(S(=O)(=O)Cc2ccc(Cl)cc2)nc2c1CCC2	3%	6%	u	0%	19%
Cc1ccc(CSc2nc3c([nH]c4ccccc43)c(=O)n2C)cc1	-8%	-15%	37	-9%	x
Nc1nonc1C(=O)NCCNCc1ccccc1OCc1ccccc1F	x	x	9	u	-29%
CCOc1ccc(CCNC(=O)C2CC(=O)N(CCc3ccc(OC)c(OC)c3)C2)cc1OCC (stereo unspecified)	-21%	-17%	-14	-16%	u
CCOc1ccc(N2C(=O)/C(=C/c3ccc(C)o3)C(=O)NC2=S)cc1	x	x	2	40µM*	-5%
CCCNC(=O)CS(=O)(=O)Cc1nc(-c2ccccc2C)oc1C	-20%	i	5	-13%	u
Cc1ccc(C(=O)Nc2ccccc2N2CCCCC2)cc1	10%	-25%	-11	-20%	-25%
O=C(NC1CCN(S(=O)(=O)c2ccc(F)cc2)CC1)C1CCCCC1	-8%	-18%	22	-12%	11%
COc1ccc(N2CCN(CC(=O)c3ccccc3)CC2)cc1	-7%	-10%	x	22%	5%
COc1ccc(OC)c(S(=O)(=O)N2Cc3ccccc3CC2C(=O)Nc2ccc(C(C)=O)cc2)c1 (stereo unspecified)	-17%	-13%	21	-1%	x
Cc1cc(N)c2cc(NC(=O)/C=C/c3ccccc3Cl)ccc2n1	x	x	x	u	11µM*
CC(NC(=O)C1CCOCC1)c1nnc2n1CCN(Cc1ccc3ccccc3c1)CC2 (stereo unspecified)	-2%	-15%	x	-17%	x
Cc1ccccc1OCC(=O)Nc1nnc(COc2ccccc2)s1	-18%	i	-79*	-4%	-16%
CC1CCN(c2ccccc2NC(=O)c2ccc([N+](=O)[O-])o2)CC1	9%	14%	-10	-2%	-26%
